In PubChem BioAssay (Tox21):
“And” between values parts separate entries of the source, which are not always exact repeats. Identical values can stand only once. Results filed as inconclusive are left out. A structure can be active in one record and inactive in another. The source made the active and inactive calls. Unless noted, calls follow the shape of the dose curve; as a rule, active = well fitted curve in the direction sought with a large enough effect in the repeat runs; inconclusive = weak or mixed curves; inactive = no such curve, though single readings can be large; an effect the other way counts as inactive or inconclusive.

What was measured:
[1] = qHTS assay to identify small molecule antagonists of the estrogen receptor alpha (ER-alpha) signaling pathway using the BG1 cell line in the presence of 0.1 nM 17-beta-estradiol - cell viability counter screen (AID 1259241); also: nearly all actives have a fitted effect of over 40% in size
Procedure, shortened: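 Cytotoxicity counter-screen: live-cell protease activity measured by fluorescence (30 min reagent step) in the same wells. Cells were VM7Luc4E2 with endogenous ER-alpha and ERE-driven luciferase, treated 22 hr at 37C alongside 0.1 nM 17beta-estradiol final.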

[2] = qHTS assay to identify small molecule antagonists of the androgen receptor (AR) signaling pathway using the MDA cell line in the presence of 0.5 nM R1881 - cell viability counter screen (AID 1259242); also: nearly all actives have a fitted effect of over 45% in size
Procedure, shortened: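 Steps: plate MDA-kb2 cells, rest 5 hr at 37C without CO2; pin in compounds in DMSO; add R1881 to 0.5 nM final; incubate 16 hr; add CellTiter-Fluor, 30 min; read fluorescence.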

[3] = target: Estrogen receptor (Homo sapiens) (UniProt P03372); assay: qHTS assay to identify small molecule antagonists of the estrogen receptor alpha (ER-alpha) signaling pathway using the BG1 cell line in the presence of 0.1 nM 17-beta-estradiol (AID 1259244); also: nearly all actives have a fitted effect of over 50% in size; also: potency is read from the fitted curve at half-maximal effect
Estrogen receptor (Homo sapiens), sequence (P03372 whole entry, looked up): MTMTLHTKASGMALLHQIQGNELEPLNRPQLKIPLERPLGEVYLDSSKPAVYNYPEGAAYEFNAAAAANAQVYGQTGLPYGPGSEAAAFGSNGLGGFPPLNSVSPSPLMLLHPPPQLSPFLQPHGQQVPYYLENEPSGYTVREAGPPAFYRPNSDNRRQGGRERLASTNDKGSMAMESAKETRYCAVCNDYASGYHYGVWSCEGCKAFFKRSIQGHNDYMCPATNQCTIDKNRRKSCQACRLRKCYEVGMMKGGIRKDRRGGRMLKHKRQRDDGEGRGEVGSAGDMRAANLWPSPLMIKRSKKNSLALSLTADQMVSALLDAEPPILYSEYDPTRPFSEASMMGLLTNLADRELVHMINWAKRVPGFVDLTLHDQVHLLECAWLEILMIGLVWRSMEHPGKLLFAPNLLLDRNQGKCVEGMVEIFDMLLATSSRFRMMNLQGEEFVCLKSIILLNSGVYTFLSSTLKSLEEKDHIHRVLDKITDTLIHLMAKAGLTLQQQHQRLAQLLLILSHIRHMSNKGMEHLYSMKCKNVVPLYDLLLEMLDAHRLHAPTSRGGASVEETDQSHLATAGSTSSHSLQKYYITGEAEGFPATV
Procedure, shortened: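 Antagonist mode: compounds in DMSO are pinned onto VM7Luc4E2 reporter cells, 0.1 nM final 17beta-estradiol is added, and after 22 h at 37C luciferase luminescence is measured with ONE-Glo.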

[4] = qHTS assay to identify small molecule HDAC inhibitors (AID 1259364); also: potency is read from the fitted curve at half-maximal effect;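 also: wild-type HCT-116 cells with endogenous class I/II HDAC activity; nearly all actives have a fitted effect of over 45% in size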
Procedure, shortened: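 Cells (HCT-116, wild type) are seeded at 1,500 per well, incubated overnight, treated with compound in DMSO for 2 hr, then developed with HDAC-Glo I/II reagent for 30 min at room temperature.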

[5] = qHTS assay to identify small molecule HDAC inhibitors - cell viability counter screen (AID 1259365); also: series mostly up to about 92 µM; nearly all actives have a fitted effect of over 50% in size
Procedure, shortened: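 CellTiter-Glo luminescence (30 min, room temperature) reported viability after a 2 h compound exposure at 37 C. Cells: wild-type HCT-116, 1,500 per well, seeded the night before.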

[6] = qHTS assay to identify small molecule agonists of the sonic hedgehog signaling (Shh) pathway - cell viability counter screen (AID 1259366); also: nearly all actives have a fitted effect of over 50% in size; also: potency is read from the fitted curve at half-maximal effect
Procedure, shortened: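 Cytotoxicity counter screen: CellTiter-Fluor reagent added after 23 h compound exposure, then 1 h at 37C and fluorescence read. Cells were 3T3 Gli1-Luc, seeded 2,000 per well and dosed 4 h post-plating.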

[7] = qHTS assay to identify small molecule antagonists of the sonic hedgehog signaling (Shh) pathway - cell viability counter screen (AID 1259367); also: nearly all actives have a fitted effect of over 55% in size; also: potency is read from the fitted curve at half-maximal effect
Procedure, shortened: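 Tox21 library chemicals were tested on a Gli1-Luc NIH/3T3 clone (2,000 cells/well) stimulated by conditioned medium; viability was quantified as fluorescence from CellTiter-Fluor reagent added at 23 hr.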

[8] = qHTS assay to identify small molecule agonists of the sonic hedgehog signaling (Shh) pathway (AID 1259368; calls by dose curve; also: nearly all actives have a fitted effect of over 15% in size; also: potency is read from the fitted curve at half-maximal effect)
Procedure, shortened: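 Cells of a mouse NIH/3T3 clone stably expressing luciferase under the Gli1 transcriptional response element are exposed to test chemicals for 24 hr at 37 C. Pathway activation is detected as a rise in luminescence.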

[9] = qHTS assay to identify small molecule phospholipidosis (PLD) inducers (AID 1259344; active = well fitted curve in the direction sought with a large enough effect; an effect the other way counts as inactive or inconclusive)
Procedure, shortened: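 Image-based: LipidTOX Red pit count/intensity per well and per cell; HepG2, 24 h compound at 37 C, PFA fixation, Hoechst counterstain.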

Measured: Potency

O=C(/C=C/C=C/c1ccc2c(c1)OCO2)N1CCCCC1
active: [4] 9.71 µM and 8.63 µM
not listed: [8] | [9]
inactive: all other assays above

CC(=O)CC/C=C(\C)CCC=C(C)C
not listed: [9]
inactive: all other assays above

CCC(C)OC(=O)c1ccc(O)cc1 (stereo not drawn)
not listed: [4] | [9]
inactive: all other assays above

CC(C)Oc1ccc2c(=O)c(-c3ccccc3)coc2c1
active: [4] 2.37 µM
not listed: [3] | [8]
inactive: all other assays above

O=C(/C=C/c1ccccc1)OCc1ccccc1
inactive: all assays above

CC(C)OB(OC(C)C)OC(C)C
not listed: [9]
inactive: all other assays above

CCCCOCCOCCO
not listed: [9]
inactive: all other assays above

Nc1ccccc1N
inactive and 54.5 µM (active): [3]
active: [4] 19.8 µM | [8] 788 nM and 13.7 µM
not listed: [6]
inactive: all other assays above

c1ccc2sc(SSN3CCOCC3)nc2c1
active: [6] 48.5 µM | [7] 54.4 µM
not listed: [9]
inactive: all other assays above

CC(CCC(=O)O)(c1ccc(O)cc1)c1ccc(O)cc1
not listed: [9]
inactive: all other assays above

CC(C)OC=O
not listed: [9]
inactive: all other assays above

c1ccc2c(c1)Oc1ccccc1S2
not listed: [9]
inactive: all other assays above

CCC(C)(O)CCCC(C)C (stereo not drawn)
not listed: [9]
inactive: all other assays above

OC1CCCCCCCCCCC1
not listed: [9]
inactive: all other assays above

C=CC(C)(CCC=C(C)C)OC(C)=O (stereo not drawn)
not listed: [9]
inactive: all other assays above

c1ccncc1
not listed: [9]
inactive: all other assays above

Nc1ccc(Cl)cc1Cl
not listed: [9]
inactive: all other assays above

Cn1cnc([N+](=O)[O-])c1Sc1ncnc2nc[nH]c12
active: [7] 19.2 µM
not listed: [6]
inactive: all other assays above

COC(=O)CCC(=O)OC
not listed: [9]
inactive: all other assays above

Nc1ccc(Nc2ccccc2)cc1
active: [6] 61.1 µM | [7] 48.6 µM
not listed: [9]
inactive: all other assays above

Nc1ncnc2nc[nH]c12
not listed: [5]
inactive: all other assays above

C[C@]12CCC(=O)C=C1CC[C@@H]1[C@@H]2C(=O)C[C@@]2(C)[C@H]1CC[C@]2(O)C(=O)CO
not listed: [6]
inactive: all other assays above

CCCCC(CC)COCC1CO1 (stereo not drawn)
not listed: [9]
inactive: all other assays above

CCC(C)CO (stereo not drawn)
not listed: [9]
inactive: all other assays above

CCCCCCCCCCCO
not listed: [9]
inactive: all other assays above
